Calls of active or inactive are those of the source.
Assays:
Albumin (Bos taurus) = Albumin (Bos taurus) (UniProt P02769); experiment: compounds binding labelled BSA control protein – biochemical, small-molecule microarray, Alexa647 label, 635/667 nm fluorescence, artefact control for SMM control protein annotation, profiling panel (AID 1118); conditions: BSA-A647 binding, fluorescence 635 nm, higher = more signal;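 note: score merges 667 nm emission intensity and signal-to-noise per printed compound spot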
Chain of Albumin (Bos taurus) (P02769 whole entry, looked up): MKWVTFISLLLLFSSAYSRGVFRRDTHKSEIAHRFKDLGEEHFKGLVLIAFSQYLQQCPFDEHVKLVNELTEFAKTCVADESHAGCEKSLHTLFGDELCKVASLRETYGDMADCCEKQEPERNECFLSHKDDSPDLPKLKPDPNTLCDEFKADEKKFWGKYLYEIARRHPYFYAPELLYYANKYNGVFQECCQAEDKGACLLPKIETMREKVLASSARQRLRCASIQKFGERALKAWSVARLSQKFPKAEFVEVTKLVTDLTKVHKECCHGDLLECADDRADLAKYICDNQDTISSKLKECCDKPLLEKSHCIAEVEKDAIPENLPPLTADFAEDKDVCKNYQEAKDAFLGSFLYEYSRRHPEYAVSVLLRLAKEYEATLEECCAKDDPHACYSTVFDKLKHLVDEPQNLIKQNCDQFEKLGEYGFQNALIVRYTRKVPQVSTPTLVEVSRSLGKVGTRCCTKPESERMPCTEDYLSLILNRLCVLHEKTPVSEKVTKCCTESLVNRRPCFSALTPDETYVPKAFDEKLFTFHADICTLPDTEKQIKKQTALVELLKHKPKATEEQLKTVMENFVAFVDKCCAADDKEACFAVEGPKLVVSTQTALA

[1] = probe aXIP binding to arrayed compounds – biochemical, NeuroSMM set, 635/667 nm fluorescence, primary screen (AID 1119); conditions: small-molecule microarray, higher = more signal, called active from +8 up or from −8 down;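 note: probe is the protein aXip251-270 applied at 1 µg/mL to compound-printed slides; binding of probe to printed compounds measured as 667 nm fluorescence plus signal to noise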
[2] = probe aNOTCH3 binding on compound microarray – biochemical, small-molecule microarray, 635/667 nm fluorescence, primary screen (AID 1120); conditions: higher = more signal;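 note: probe is a biotin-tagged antibody raised against NOTCH3 rather than NOTCH3 protein; score merges spot fluorescence near 667 nm with spot signal to noise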
[3] = probe aNOTCH2 binding on compound microarray – biochemical, small-molecule microarray, 635/667 nm fluorescence, primary screen (AID 1121); conditions: higher = more signal;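 note: score merges feature fluorescence read at 667 nm with its signal to noise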
[4] = biological target: Carbonic anhydrase 2 (Homo sapiens) (UniProt P00918); experiment: compounds binding carbonic anhydrase 2 – biochemical, small-molecule microarray, Alexa647-labelled CAII, profiling panel (AID 1122); conditions: CAII-A647 binding fluorescence, higher = more signal
[5] = COS7 lysate on small-molecule microarray, probe aHis, 635 nm (AID 1123); conditions: COS7 cell lysate, fluorescence, higher = more signal;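 note: z-score combines 667nm fluorescence intensity with signal-to-noise per printed compound spot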
[6] = probe aLAP1 signal on lysate-treated microarray – cell lysate, small-molecule microarray, COS7 lysate, primary screen (AID 1124); conditions: probe aLAP1, fluorescence, higher = more signal;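 note: lysate comes from COS7 cells expressing LAP1 and is applied at 0.3 µg/mL; score merges spot fluorescence near 667 nm with signal-to-noise over triplicate slides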
Sam68 (KHDRBS1) = experiment: compounds binding KHDRBS1 protein – biochemical, small-molecule microarray, 635 nm fluorescence, primary screen (AID 1125); conditions: higher = more signal;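 note: score merges 667 nm channel intensity with signal to noise over triplicate slides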
[7] = system: Chordin-like protein 2 (CHRDL2); experiment: compounds binding chordin-like 2 – biochemical, small-molecule microarray, 635 nm fluorescence, primary screen (AID 1126); conditions: fluorescence 635 nm, higher = more signal;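 note: printed compound slides probed with Chrdl2 protein at 4 µg/mL for 1 h at 4 C; score merges 667 nm emission intensity with signal to noise over three replicate slides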
[8] = biological target: Concanavalin-A (Canavalia ensiformis) (UniProt P02866); experiment: compounds binding concanavalin A lectin – biochemical, small-molecule microarray, Alexa647 label, 635 nm, artefact control for SMM control protein annotation, primary screen (AID 1127); conditions: ConA-A647 binding fluorescence, higher = more signal;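 note: z combines 667 nm emission intensity with signal-to-noise across three replicate slides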
Chain of Concanavalin-A (Canavalia ensiformis) (P02866 whole entry, looked up): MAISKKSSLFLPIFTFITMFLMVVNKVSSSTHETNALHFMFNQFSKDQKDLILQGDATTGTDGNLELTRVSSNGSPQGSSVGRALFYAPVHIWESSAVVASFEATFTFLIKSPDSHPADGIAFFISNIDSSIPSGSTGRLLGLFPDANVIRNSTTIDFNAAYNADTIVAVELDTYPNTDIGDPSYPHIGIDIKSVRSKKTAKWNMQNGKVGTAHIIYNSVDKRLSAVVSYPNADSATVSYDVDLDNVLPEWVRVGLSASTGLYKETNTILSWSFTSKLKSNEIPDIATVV

[9] = compounds binding Alexa647 anti-His antibody – biochemical, small-molecule microarray, 635 nm fluorescence, artefact control for SMM control protein annotation, primary screen (AID 1128); conditions: higher = more signal;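 note: score merges feature fluorescence with signal-to-noise for each printed compound spot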
[10] = system: Human papillomavirus type 1a E7 protein (residues 1-88); experiment: HPV1a E7 small-molecule binders, primary screen, biochemical, small-molecule microarray, residues 1-88, 635 nm (AID 1129); conditions: small-molecule microarray binding, fluorescence 635 nm; higher = more signal
[11] = biological target: Focal adhesion kinase 1 (Homo sapiens) (UniProt Q05397); experiment: PTK2 protein binding on printed compound slides – biochemical, small-molecule microarray, 635/667 nm fluorescence, BSA, DTT, primary screen (AID 1130); conditions: 635 nm fluorescence, higher = more signal;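 note: composite of spot emission at 667 nm and signal to noise over triplicate slides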
Chain of Focal adhesion kinase 1 (Homo sapiens) (Q05397 whole entry, looked up): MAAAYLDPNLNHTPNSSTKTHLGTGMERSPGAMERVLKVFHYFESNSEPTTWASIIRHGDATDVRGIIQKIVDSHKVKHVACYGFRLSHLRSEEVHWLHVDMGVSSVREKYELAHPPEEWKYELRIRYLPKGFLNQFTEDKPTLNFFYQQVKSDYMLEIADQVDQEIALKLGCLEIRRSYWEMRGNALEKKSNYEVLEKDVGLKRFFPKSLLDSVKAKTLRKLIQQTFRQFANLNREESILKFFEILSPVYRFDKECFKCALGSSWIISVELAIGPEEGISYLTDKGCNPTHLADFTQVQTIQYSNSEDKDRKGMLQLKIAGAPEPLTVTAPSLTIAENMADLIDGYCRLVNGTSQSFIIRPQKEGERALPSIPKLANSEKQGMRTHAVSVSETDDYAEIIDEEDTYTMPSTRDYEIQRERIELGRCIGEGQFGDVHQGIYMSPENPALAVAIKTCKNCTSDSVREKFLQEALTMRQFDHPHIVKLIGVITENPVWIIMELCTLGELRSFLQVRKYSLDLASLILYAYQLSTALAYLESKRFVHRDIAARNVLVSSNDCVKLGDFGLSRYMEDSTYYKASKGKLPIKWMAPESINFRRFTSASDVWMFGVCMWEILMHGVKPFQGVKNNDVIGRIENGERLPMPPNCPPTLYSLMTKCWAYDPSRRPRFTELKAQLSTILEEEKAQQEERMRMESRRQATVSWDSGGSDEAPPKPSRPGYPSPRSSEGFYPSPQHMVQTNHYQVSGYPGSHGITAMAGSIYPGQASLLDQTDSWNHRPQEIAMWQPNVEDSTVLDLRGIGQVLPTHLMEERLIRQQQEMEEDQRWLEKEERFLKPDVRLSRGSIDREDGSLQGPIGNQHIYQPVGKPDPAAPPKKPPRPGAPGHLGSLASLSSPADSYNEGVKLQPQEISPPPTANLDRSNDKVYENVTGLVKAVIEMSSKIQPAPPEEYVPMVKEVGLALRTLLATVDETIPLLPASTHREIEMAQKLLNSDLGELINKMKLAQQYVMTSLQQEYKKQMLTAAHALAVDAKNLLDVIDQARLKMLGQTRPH

[12] = system: Fibrinogen (Alexa647-labelled); experiment: Alexa647-fibrinogen binding to printed small molecules – biochemical, small-molecule microarray, 635/667 nm fluorescence, artefact control for SMM control-protein annotation, profiling panel (AID 1131); conditions: fibrinogen-A647 binding fluorescence, higher = more signal;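 note: z-score merges 667 nm fluorescence with per-spot signal-to-noise over triplicate slides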
[13] = biological target: Follistatin (Homo sapiens) (UniProt P19883); experiment: FST protein binding to printed compounds – biochemical, small-molecule microarray, 635/667 nm fluorescence, primary screen (AID 1132); conditions: 635 nm fluorescence, higher = more signal
Chain of Follistatin (Homo sapiens) (P19883 whole entry, looked up): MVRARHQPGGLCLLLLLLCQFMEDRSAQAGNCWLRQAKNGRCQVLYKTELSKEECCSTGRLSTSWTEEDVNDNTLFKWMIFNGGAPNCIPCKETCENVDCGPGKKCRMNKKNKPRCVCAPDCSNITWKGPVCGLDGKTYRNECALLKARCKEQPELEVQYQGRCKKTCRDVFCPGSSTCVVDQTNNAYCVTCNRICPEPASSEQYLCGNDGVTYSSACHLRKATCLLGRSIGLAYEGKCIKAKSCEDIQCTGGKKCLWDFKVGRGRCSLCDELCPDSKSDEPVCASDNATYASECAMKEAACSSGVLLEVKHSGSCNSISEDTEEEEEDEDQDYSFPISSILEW

[14] = biological target: Fibroblast growth factor 2 (Homo sapiens) (UniProt P09038); experiment: basic fibroblast growth factor binding to printed compounds – biochemical, small-molecule microarray, 635/667 nm fluorescence, primary screen (AID 1133); conditions: FGF2, fluorescence 635/667, higher = more signal
Chain of Fibroblast growth factor 2 (Homo sapiens) (P09038 whole entry, looked up): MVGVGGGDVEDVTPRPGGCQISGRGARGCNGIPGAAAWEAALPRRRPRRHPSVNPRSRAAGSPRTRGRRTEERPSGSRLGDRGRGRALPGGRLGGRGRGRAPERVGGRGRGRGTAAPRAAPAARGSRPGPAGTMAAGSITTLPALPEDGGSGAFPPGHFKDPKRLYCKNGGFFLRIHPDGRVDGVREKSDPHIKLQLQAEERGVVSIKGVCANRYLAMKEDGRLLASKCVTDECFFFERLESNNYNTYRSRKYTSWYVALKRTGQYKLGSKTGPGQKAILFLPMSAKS

[15] = JC-1 mitochondrial potential readout, lung cancer cells – cell-based, A549, JC-1 fluorescence, basal, 24 h, 100 nL, profiling panel (AID 1138); conditions: higher = more signal;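 note: A549 lung adenocarcinoma cells under basal conditions with no added stimulus; test concentration not given here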
Lefty1 = Lefty1 protein binding to printed compounds – biochemical, small-molecule microarray, 635/667 nm fluorescence, primary screen (AID 1139); conditions: fluorescence 635/667, higher = more signal
[16] = system: wheat germ agglutinin (Triticum aestivum), Alexa647-labelled; experiment: Alexa647-WGA lectin binding to printed small molecules – biochemical, small-molecule microarray, 635/667 nm fluorescence, artefact control for SMM control-protein annotation, profiling panel (AID 1140); conditions: WGA-A647 binding, 635 nm fluorescence, higher = more signal;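 note: score merges 667 nm feature emission with signal to noise over triplicate slides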
[17] = biological target: Luciferin 4-monooxygenase (Photinus pyralis) (UniProt P08659); experiment: inhibition of purified Photinus pyralis luciferase – biochemical, luminescence, purified enzyme, 2006 set, primary screen (AID 1141); conditions: purified firefly luciferase, SteadyGlo luminescence, 30 min; higher = more signal, called active from +8 up or from −8 down;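 note: cell-free assay with purified firefly luciferase at 100 ng per well in PBS; test concentration not given here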
Chain of Luciferin 4-monooxygenase (Photinus pyralis) (P08659 whole entry, looked up): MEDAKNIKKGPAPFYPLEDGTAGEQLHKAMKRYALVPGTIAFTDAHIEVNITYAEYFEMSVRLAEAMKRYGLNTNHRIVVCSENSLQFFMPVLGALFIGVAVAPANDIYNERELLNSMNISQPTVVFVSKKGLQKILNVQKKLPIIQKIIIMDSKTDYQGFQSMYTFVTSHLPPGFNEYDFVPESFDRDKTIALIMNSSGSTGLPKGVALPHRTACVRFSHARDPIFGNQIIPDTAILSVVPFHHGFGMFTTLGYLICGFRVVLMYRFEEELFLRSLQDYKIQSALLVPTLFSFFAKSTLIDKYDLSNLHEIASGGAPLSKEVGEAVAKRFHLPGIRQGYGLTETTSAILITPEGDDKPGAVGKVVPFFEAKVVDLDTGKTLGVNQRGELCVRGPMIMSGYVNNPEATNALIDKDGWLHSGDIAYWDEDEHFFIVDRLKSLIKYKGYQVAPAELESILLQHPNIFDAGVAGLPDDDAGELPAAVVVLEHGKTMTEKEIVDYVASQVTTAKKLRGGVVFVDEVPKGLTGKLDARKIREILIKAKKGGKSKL

SMILES | composite z-score (Albumin (Bos taurus)) | composite Z-score [1] | composite z-score [2] | composite z-score [3] | composite z-score [4] | composite z-score [5] | composite z-score [6] | composite z-score (Sam68 (KHDRBS1)) | composite z-score [7] | composite z-score [8] | composite z-score [9] | composite z-score [10] | composite z-score [11] | composite z-score [12] | composite z-score [13] | composite z-score [14] | z-score [15] | composite z-score (Lefty1) | composite z-score [16] | z-score [17]
CCCCC(=C=CC[C@@H](O)c1ccc(OCCO)cc1)CCO | 0.543 | 0.742 (inactive) | -0.0947 | -0.12 | 0.755 | 1.46 | 0.145 | 0.118 | -0.346 | -0.321 | 1.83 | 0.407 | 0.814 | 0.0258 | 0.66 | 0.329 | 1.57 | 0.452 | 1.16 | -1.91 (inactive)
CCCCC=C[C@@H](NC(=O)C(C)(C)C)c1ccccc1 | 0.743 | -0.424 (inactive) | 0.259 | -0.0769 | 0.509 | -0.0783 | 0.983 | 1.09 | -0.264 | 1.04 | 1.14 | 1.09 | 0.35 | 0.935 | 0.495 | -0.0812 | -2.82 | 0.302 | 0.814 | 1.76 (inactive)
C=C(C(=O)CC[C@@H](OC(=O)c1cccnc1)c1cccc(OCCO)c1)C(C)C | -0.176 | 0.437 (inactive) | 0.0286 | -0.141 | 0.14 | -0.588 | 1.3 | -0.588 | -0.114 | 0.297 | 0.317 | -0.4 | -0.896 | 0.496 | 0.866 | 1.33 | 0.313 | 1.13 | 0.386 | -0.128 (inactive)
